# Publication PMC7862700, “An all-to-all approach to the identification of sequence-specific readers for epigenetic DNA modifications on cytosine”
# Tests used:
# Experiment in all cases: DAPPL (digital affinity profiling via proximity ligation, sequencing); 10 mM Tris-HCl pH 7.5, 50 mM NaCl, 1 mM DTT, 4% glycerol, room temperature, 30 min; GST-TFs on glutathione beads, 16-mer random dsDNA library, 0.1% formaldehyde crosslink after washing; high values mean tight binding
# FLI1 = target: T1, FLI1 (Homo sapiens, UniProt Q01543 1-452); conditions: protein: recombinant; tags: N-terminal GST; dsDNA, one strand shown
# T1 sequence: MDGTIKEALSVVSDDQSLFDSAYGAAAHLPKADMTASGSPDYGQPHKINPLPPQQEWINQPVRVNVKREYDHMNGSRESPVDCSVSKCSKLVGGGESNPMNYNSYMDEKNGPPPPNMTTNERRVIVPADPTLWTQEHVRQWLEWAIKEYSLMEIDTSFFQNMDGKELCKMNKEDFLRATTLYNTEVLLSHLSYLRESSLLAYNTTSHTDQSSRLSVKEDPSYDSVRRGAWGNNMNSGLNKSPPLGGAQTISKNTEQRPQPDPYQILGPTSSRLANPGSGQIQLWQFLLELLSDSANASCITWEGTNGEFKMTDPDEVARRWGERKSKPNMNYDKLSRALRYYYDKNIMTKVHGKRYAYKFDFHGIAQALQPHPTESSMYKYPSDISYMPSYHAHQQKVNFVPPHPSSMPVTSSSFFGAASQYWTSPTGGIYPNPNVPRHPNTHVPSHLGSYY
# Outline: (§1)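 Sequencing on an Illumina NextSeq500 followed washing, crosslinking with 0.1% formaldehyde, proximity ligation (BsaI/T4 ligase, 1 h, 37 °C) and PCR amplification of pools that had been incubated for 30 min at room temperature with 200 nmole of a random double-stranded 16-mer DNA library in Tris/NaCl/DTT/glycerol buffer. Each pool held DNA-barcoded human transcription factors, expressed in yeast as GST fusions and captured on glutathione beads, plus a tag-only sample. Binding signal is a hexamer's read frequency for a factor divided by its frequency in the tag-only sample.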
# GABPA = target: T2, GABPA (Homo sapiens, UniProt Q06546 1-454); conditions: protein: recombinant; tags: N-terminal GST; dsDNA, one strand shown
# T2 sequence: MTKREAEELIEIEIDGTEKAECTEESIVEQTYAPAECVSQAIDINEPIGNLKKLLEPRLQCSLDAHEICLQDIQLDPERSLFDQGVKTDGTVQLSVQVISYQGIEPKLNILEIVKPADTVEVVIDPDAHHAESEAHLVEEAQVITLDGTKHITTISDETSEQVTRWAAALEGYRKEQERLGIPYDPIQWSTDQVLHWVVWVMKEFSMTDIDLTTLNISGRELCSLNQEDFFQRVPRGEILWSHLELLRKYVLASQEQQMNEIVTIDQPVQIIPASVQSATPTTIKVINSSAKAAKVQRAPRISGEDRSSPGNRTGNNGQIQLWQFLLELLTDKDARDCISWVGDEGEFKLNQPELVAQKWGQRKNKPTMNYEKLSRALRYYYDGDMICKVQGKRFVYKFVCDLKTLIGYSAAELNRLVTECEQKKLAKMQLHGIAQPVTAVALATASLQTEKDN
# Outline: as §1
# ERG = target: T3, ERG (Homo sapiens, UniProt P11308 1-479); conditions: protein: recombinant; tags: N-terminal GST; dsDNA, one strand shown
# T3 sequence: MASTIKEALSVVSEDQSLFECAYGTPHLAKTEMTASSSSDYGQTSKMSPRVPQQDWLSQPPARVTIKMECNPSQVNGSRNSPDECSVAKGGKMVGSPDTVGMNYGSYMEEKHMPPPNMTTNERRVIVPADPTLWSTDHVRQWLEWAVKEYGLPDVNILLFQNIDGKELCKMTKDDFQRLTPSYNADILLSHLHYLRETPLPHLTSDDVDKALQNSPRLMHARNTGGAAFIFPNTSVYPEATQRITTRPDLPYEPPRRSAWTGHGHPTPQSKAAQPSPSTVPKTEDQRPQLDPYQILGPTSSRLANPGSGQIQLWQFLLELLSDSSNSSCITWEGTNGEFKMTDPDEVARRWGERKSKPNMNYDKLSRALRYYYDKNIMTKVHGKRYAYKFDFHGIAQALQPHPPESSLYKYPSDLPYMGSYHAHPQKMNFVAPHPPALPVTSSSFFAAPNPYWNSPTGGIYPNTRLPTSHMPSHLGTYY
# Outline: as §1
# ELF1 = ELF1 (Homo sapiens, UniProt P32519 1-619); conditions: protein: recombinant; tags: N-terminal GST; dsDNA, one strand shown
# Chain of ELF1 (P32519 whole entry): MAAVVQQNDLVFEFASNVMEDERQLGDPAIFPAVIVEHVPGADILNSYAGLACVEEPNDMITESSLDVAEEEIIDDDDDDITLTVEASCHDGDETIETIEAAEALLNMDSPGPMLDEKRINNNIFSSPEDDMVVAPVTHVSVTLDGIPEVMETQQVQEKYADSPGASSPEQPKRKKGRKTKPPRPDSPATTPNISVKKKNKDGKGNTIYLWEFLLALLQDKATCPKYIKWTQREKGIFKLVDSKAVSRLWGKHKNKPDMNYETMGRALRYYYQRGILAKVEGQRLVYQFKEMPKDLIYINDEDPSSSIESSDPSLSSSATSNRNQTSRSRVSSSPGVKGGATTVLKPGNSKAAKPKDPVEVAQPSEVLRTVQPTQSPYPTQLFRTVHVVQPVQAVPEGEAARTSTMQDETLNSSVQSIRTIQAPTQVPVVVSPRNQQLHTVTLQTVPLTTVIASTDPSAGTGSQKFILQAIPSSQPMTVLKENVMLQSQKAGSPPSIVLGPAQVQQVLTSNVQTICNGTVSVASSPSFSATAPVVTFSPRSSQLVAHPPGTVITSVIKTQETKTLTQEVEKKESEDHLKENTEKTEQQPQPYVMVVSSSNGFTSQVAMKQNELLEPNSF
# Outline: as §1
# SPI1 = SPI1 (Homo sapiens, UniProt P17947 1-270); conditions: protein: recombinant; tags: N-terminal GST; dsDNA, one strand shown
# Outline: as §1
# SPIB = SPIB (Homo sapiens, UniProt Q01892 1-262); conditions: protein: recombinant; tags: N-terminal GST; dsDNA, one strand shown
# Chain of SPIB (Q01892 whole entry): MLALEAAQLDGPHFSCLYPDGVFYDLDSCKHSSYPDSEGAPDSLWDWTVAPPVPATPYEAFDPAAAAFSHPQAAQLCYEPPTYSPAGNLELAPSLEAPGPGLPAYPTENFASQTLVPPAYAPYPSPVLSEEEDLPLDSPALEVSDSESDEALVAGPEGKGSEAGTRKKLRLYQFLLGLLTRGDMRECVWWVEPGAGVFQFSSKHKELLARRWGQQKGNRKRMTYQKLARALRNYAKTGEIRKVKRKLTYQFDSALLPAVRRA
# Outline: as §1
# ELK3 = target: T4, ELK3 (Homo sapiens, UniProt P41970 1-407); conditions: protein: recombinant; tags: N-terminal GST; dsDNA, one strand shown
# T4 sequence: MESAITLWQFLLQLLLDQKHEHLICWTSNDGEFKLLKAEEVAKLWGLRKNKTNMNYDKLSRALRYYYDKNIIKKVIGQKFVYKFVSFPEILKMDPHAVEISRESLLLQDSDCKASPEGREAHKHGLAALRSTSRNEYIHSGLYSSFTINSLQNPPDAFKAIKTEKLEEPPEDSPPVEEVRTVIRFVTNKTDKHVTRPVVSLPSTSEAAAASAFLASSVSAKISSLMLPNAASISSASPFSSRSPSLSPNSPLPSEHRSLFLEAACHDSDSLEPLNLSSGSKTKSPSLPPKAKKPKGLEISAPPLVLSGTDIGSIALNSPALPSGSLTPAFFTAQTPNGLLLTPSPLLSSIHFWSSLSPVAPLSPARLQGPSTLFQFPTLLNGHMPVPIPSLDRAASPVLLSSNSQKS
# Outline: as §1
# FEV = target: T5, FEV (Homo sapiens, UniProt Q99581 1-238); conditions: protein: recombinant; tags: N-terminal GST; dsDNA, one strand shown
# T5 sequence: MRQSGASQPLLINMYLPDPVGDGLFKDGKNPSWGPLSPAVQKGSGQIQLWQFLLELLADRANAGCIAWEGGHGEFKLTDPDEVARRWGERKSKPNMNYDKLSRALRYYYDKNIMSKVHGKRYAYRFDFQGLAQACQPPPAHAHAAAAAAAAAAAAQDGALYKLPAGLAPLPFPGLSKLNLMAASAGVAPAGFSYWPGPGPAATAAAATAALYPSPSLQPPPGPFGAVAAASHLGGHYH
# Outline: as §1
# HSF1 = HSF1 (Homo sapiens, UniProt Q00613 1-529); conditions: protein: recombinant; tags: N-terminal GST; chain copies: 3; dsDNA, one strand shown
# Chain of HSF1 (Q00613 whole entry): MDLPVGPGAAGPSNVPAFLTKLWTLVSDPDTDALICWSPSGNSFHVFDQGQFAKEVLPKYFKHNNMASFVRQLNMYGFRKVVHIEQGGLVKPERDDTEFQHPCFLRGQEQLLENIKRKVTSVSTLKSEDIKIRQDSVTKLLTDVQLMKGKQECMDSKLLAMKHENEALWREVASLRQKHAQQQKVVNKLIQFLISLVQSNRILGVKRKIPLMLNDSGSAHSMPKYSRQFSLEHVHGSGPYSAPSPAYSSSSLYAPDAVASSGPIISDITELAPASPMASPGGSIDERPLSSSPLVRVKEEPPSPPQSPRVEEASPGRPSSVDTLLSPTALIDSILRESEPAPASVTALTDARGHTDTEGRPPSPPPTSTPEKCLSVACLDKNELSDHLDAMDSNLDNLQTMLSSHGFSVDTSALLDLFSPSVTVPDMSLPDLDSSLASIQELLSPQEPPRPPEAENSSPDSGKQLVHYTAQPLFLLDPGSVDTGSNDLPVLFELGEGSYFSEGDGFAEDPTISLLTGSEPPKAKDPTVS
# Outline: as §1
# ETV2 = target: T6, ETV2 (Homo sapiens, UniProt O00321 1-342); conditions: protein: recombinant; tags: N-terminal GST; dsDNA, one strand shown
# T6 sequence: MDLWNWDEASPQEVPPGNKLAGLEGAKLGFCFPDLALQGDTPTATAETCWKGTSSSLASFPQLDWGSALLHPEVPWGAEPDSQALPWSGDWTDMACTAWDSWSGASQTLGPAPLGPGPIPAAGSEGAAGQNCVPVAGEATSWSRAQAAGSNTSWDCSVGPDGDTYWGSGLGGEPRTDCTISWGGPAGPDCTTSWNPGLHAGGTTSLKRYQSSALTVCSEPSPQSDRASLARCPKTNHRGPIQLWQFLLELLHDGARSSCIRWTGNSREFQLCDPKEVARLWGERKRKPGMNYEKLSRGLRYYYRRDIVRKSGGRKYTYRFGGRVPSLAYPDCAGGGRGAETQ
# Outline: as §1
# ELF3 = target: T7, ELF3 (Homo sapiens, UniProt P78545 1-371); conditions: protein: recombinant; tags: N-terminal GST; dsDNA, one strand shown
# T7 sequence: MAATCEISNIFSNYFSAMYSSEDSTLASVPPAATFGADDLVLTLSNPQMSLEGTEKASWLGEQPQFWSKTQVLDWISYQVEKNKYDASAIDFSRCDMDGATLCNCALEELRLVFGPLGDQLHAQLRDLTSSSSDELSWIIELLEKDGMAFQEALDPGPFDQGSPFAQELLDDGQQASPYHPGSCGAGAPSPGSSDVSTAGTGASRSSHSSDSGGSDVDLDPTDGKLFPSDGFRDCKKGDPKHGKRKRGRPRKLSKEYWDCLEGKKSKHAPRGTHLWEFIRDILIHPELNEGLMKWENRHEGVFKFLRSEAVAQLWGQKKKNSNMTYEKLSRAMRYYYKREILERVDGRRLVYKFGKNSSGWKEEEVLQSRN
# Outline: as §1
# CRX = CRX (Homo sapiens, UniProt O43186 1-299); conditions: protein: recombinant; tags: N-terminal GST; dsDNA, one strand shown
# Chain of CRX (O43186 whole entry): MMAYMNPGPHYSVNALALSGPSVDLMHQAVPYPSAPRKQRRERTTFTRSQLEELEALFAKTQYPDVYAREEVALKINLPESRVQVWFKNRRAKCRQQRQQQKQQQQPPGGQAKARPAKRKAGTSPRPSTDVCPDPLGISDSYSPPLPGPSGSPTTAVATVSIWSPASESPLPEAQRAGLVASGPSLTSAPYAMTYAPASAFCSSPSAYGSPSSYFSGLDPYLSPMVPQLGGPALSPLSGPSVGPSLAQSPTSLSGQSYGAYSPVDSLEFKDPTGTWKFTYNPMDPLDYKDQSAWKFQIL
# Outline: as §1
# ETV1 = ETV1 (Homo sapiens, UniProt P50549 1-477); conditions: protein: recombinant; tags: N-terminal GST; dsDNA, one strand shown
# Chain of ETV1 (P50549 whole entry): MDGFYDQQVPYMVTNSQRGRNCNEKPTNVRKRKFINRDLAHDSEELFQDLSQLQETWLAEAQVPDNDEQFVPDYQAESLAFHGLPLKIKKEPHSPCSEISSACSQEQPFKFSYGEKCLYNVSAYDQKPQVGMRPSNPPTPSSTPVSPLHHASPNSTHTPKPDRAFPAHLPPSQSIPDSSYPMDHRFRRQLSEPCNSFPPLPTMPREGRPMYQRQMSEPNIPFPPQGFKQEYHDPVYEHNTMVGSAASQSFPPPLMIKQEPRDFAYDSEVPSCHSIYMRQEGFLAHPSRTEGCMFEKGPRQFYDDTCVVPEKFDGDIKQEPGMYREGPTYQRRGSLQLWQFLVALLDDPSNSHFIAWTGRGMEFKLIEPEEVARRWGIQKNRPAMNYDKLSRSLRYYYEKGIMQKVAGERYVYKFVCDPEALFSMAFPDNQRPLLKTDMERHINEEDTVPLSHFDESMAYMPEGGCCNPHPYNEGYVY
# Outline: as §1
# ERF = target: T8, ERF (Homo sapiens, UniProt P50548 1-548); conditions: protein: recombinant; tags: N-terminal GST; dsDNA, one strand shown
# T8 sequence: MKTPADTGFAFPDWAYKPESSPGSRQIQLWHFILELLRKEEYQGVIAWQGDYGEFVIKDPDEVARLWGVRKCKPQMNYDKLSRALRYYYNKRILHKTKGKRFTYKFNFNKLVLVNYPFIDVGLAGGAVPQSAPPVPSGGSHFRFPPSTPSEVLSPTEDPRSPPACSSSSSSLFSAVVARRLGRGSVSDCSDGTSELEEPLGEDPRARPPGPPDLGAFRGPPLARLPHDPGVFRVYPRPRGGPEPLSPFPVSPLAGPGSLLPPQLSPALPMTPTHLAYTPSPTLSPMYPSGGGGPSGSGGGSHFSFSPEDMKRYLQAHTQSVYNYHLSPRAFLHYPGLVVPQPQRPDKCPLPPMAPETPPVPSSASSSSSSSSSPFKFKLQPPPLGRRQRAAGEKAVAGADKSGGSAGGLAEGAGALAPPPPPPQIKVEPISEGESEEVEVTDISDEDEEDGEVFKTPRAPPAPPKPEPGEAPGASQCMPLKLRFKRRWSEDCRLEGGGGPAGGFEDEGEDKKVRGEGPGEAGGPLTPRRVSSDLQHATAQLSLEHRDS
# Outline: as §1
# ETV3L = target: T9, ETV3L (Homo sapiens, UniProt Q6ZN32 1-361); conditions: protein: recombinant; tags: N-terminal GST; dsDNA, one strand shown
# T9 sequence: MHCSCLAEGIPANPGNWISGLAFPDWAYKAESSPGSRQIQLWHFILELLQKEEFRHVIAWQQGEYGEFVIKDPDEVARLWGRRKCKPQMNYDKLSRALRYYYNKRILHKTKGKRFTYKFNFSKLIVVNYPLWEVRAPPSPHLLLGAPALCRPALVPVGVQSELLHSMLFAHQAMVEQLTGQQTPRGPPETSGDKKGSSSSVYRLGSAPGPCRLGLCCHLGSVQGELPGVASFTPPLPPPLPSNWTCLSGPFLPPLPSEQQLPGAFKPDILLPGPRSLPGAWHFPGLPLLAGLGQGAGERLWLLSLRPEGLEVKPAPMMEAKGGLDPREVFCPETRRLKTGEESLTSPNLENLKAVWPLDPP
# Outline: as §1
# ETV3 = target: T10, ETV3 (Homo sapiens, UniProt P41162-2 1-143); conditions: protein: recombinant; tags: N-terminal GST; dsDNA, one strand shown
# T10 sequence: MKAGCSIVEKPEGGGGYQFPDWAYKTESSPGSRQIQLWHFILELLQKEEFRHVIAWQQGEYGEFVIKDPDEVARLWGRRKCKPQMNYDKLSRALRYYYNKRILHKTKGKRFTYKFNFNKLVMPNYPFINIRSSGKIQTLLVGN
# Outline: as §1
# ETV6 = ETV6 (Homo sapiens, UniProt P41212 1-452); conditions: protein: recombinant; tags: N-terminal GST; dsDNA, one strand shown
# Chain of ETV6 (P41212 whole entry): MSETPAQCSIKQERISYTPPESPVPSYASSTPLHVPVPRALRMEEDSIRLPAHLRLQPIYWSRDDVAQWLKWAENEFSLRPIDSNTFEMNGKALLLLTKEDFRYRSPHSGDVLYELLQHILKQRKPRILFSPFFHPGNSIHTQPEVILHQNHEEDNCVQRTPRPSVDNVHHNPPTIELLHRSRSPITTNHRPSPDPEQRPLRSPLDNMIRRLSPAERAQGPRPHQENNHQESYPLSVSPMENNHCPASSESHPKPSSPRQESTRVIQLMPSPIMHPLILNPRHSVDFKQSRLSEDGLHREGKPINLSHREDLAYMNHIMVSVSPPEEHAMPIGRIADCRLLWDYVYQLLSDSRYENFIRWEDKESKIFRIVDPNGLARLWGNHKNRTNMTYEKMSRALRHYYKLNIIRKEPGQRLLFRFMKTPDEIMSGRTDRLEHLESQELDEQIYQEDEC
# Outline: as §1
sequence,measurement,setting,value
TCTGGA,binding signal,FLI1,"1.02 fold enrichment (6-mer frequency, TF over GST control)"
same,binding signal,GABPA,"1.05 fold enrichment (6-mer frequency, TF over GST control)"
same,binding signal,ERG,"1.04 fold enrichment (6-mer frequency, TF over GST control)"
same,binding signal,ELF1,"1.01 fold enrichment (6-mer frequency, TF over GST control)"
same,binding signal,SPI1,"1.01 fold enrichment (6-mer frequency, TF over GST control)"
same,binding signal,SPIB,"1.01 fold enrichment (6-mer frequency, TF over GST control)"
same,binding signal,ELK3,"1.2 fold enrichment (6-mer frequency, TF over GST control)"
same,binding signal,FEV,"1.08 fold enrichment (6-mer frequency, TF over GST control)"
same,binding signal,HSF1,"3.75 fold enrichment (6-mer frequency, TF over GST control)"
same,binding signal,ETV2,"1.15 fold enrichment (6-mer frequency, TF over GST control)"
same,binding signal,ELF3,"1.06 fold enrichment (6-mer frequency, TF over GST control)"
same,binding signal,CRX,"1.72 fold enrichment (6-mer frequency, TF over GST control)"
same,binding signal,ETV1,"1.2 fold enrichment (6-mer frequency, TF over GST control)"
same,binding signal,ERF,"1.06 fold enrichment (6-mer frequency, TF over GST control)"
same,binding signal,ETV3L,"1.1 fold enrichment (6-mer frequency, TF over GST control)"
same,binding signal,ETV3,"1.05 fold enrichment (6-mer frequency, TF over GST control)"
same,binding signal,ETV6,"1.07 fold enrichment (6-mer frequency, TF over GST control)"
